Source: PubChem
Compounds with a hit are over-represented: about 11% of the library has one in this group of screens.
BAZ2B block – qHTS Assay for Inhibitors of BAZ2B | Bromodomain adjacent to zinc finger domain protein 2B (Homo sapiens), Q9UIF8 | AlphaScreen BAZ2B-H3K14Ac peptide displacement | Potency, µM (doses to about 114 µM), for inactives: at the highest dose activity change, negative = inhibition, most hits filed as inhibitors | 360,000 tested, 4.4% active | AID 504333, 2011; note: % is set by controls: 0 for no effect and ±100 for the full control effect; nearly all actives have a fitted effect of over 60% in size
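BAZ2B (50 nM) with biotin-H3(5-23)K14Ac peptide (50 nM) in PBS pH 7.4, 0.01% Tween-20, preformed 30 min, then compound 30 min at room temperature; top concentration 110uM. AlphaScreen streptavidin donor/nickel chelate acceptor beads (10 ug/mL final), 20 min dark, signal read.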
JMJD2A Tudor inh – qHTS Assay for Inhibitors of JMJD2A-Tudor Domain. Lysine-specific demethylase 4A (Homo sapiens), O75164. AlphaScreen JMJD2A-Tudor / H3K4me3 peptide binding. Potency, µM (top dose mostly 114 µM), inactives show at the highest dose activity change, negative = inhibition, usual class: inhibitors. 390,000 tested, 4.4% active. AID 504339, 2011; note: % is set by controls: 0 for no effect and ±100 for the full control effect; nearly all actives have a fitted effect of over 50% in size
G9a inh – qHTS Assay for Inhibitors of Histone Lysine Methyltransferase G9a. G9a H3K9 monomethylation, AlphaScreen, 2 h. 350,000 tested, 8.8% active. Potency, µM (titrated, usually from 102 µM), for inactives: top-dose activity, negative = inhibition, most hits filed as inhibitors; note: % is set by controls: 0 for no effect and ±100 for the full control effect; nearly all actives have a fitted effect of over 75% in size
Target sequence (Q96KQ7 913-1193 limits assumed): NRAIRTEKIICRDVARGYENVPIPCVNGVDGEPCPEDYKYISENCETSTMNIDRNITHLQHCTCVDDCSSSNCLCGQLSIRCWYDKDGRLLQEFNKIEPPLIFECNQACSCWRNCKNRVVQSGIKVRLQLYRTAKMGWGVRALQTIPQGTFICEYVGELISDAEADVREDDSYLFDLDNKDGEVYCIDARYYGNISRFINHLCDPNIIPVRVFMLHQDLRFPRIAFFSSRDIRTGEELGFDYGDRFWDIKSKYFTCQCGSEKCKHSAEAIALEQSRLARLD
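Signal arises when biotinylated H3K9 peptide, once monomethylated, bridges streptavidin donor and antibody-captured acceptor beads. Enzyme at 20 nM was preincubated 15 min with test compounds; peptide 500 nM and SAM 20 uM then reacted for 2 h.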
VDR inh – Inhibitors of the vitamin D receptor (VDR): qHTS. Vitamin D3 receptor (Homo sapiens), P11473. VDR-SRC2-3 peptide fluorescence polarization, 2 h. Potency, µM, for the others: max response, negative = inhibition, hits mostly inhibitors. 400,000 tested, 0.93% active. AID 504847, 2011; note: % is set by controls: 0 for no effect and ±100 for the full control effect
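The screen uses fluorescence polarization to detect compounds that interfere with recruitment of the SRC2-3 coactivator peptide to VDR; plates are read after 2 h at room temperature.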
HP1b binding inh – HTS for Inhibitors of HP1-beta Chromodomain Interactions with Methylated Histone Tails. Chromobox protein homolog 1 (Homo sapiens), P83916. AlphaScreen HP1-beta / biotin-H3K9me3 peptide binding. Potency, µM (top dose mostly 114 µM), without a hit: top-dose activity change, negative = inhibition, actives largely listed as inhibitors. 390,000 tested, 0.56% active. AID 540317, 2011; note: nearly all actives have a fitted effect of over 70% in size
Target sequence (P83916 whole entry, looked up): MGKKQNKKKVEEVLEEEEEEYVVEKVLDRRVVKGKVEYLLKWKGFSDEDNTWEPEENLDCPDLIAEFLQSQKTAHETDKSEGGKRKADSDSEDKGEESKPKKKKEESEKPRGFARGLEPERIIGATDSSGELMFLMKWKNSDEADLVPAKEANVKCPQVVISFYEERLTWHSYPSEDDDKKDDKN
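Compound inhibition of the preformed complex between 50 nM HP1-beta and 50 nM biotinylated H3K9me3 peptide was read by AlphaScreen. Buffer was PBS pH 7.4 with 0.01% Tween-20. Incubations ran 30 min at room temperature, with 10 ug/mL donor/acceptor beads.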
PLK1 PBD inh – qHTS for Inhibitors of PLK1-PDB (polo-like kinase 1 - polo-box domain): Primary Screen; Serine/threonine-protein kinase PLK1 (Homo sapiens), P53350; 360,000 tested, 2.8% active; Potency, µM, without a hit: max response, negative = inhibition, actives largely listed as inhibitors; AID 720504, 2013; Plk1 PBD binding of FITC phosphopeptide, fluorescence polarization; note: series mostly up to about 57 µM; % is set by controls: 0 for no effect and ±100 for the full control effect; nearly all actives have a fitted effect of over 65% in size
* hit, by the source's call; ? = inconclusive; . = no result given; [ ] = another dose, or the depositor's remark. Calls come from the whole dose curve; as a rule, active = well fitted curve in the direction sought with a large enough effect; inconclusive = small, poorly fitted or top-dose-only effect, or another doubt; inactive = no such curve, though single readings can be large; an effect the other way counts as inactive or inconclusive. Potency is the fitted concentration of half-maximal effect.

SMILES | BAZ2B block | JMJD2A Tudor inh | G9a inh | VDR inh | HP1b binding inh | PLK1 PBD inh
C#CCOCCOCCOCCNc1nc(N2CCN(C(=O)C([C@@H](C)CC)n3cc(C(N)CO)nn3)CC2)nc(N2CCN(C(=O)C([C@@H](C)CC)n3cc(C(N)COC(=O)C(F)(F)F)nn3)CC2)n1 (stereo partly drawn) | . | 79µM* | . | 5% | 21% | -7%
O=C(Nc1ccccc1)N1CC[C@@]2(CCCN(C(=O)c3csnn3)C2)C1 | . | . | -2%[12.7 µM] | -4% | . | .
O=C(O)c1cccc(-c2ccc(/C=N/n3cnnc3)o2)c1 | -29% | -2% | -13%[59 µM] | -3% | 28% | -9%
Cc1c(/C=C/C(=O)c2cccs2)cnn1C | 6% | 28µM* | 8%[59 µM] | ? | ? | 3.4µM*
CC1=CC(=O)C(C(C)=Nc2ccccc2Cl)C(=O)O1 (stereo not drawn) | 1% | ? | 50µM* | -3% | -12% | -6%
CCOc1ccccc1CNS(=O)(=O)c1ccc2c(c1)oc(=O)n2C | 9% | ? | ? | -7% | 19% | 27µM*
COc1cc(OC)cc(C(=O)c2c(C)c(C#N)c3ccccn23)c1 | 5% | 34% | -1% | 19% | 71% | 0%
C/C=N\NC(=O)COc1cc(C)ccc1C | -18% | -9%[11.4 µM] | 9% | 3% | -5% | ?
c1ccc(C2CCC(N3CCN(c4ccccc4)CC3)CC2)cc1 (stereo not drawn) | ? | ? | 56µM* | -7% | 2% | -13%
Cc1c2ccccc2cc[n+]1CCCS(=O)(=O)[O-] | -26% | -1% | -27% | -8% | 38% | -5%
CC1CCC2(CC1)NC(=S)N(c1ccccc1)N2 (stereo not drawn) | 79µM* | -17% | 6.3µM* | -9% | 49% | -10%
Oc1[nH]c2ccccc2c1N=Nc1cccc(Cl)c1 | -9% | -24% | -17%[2.33 µM] | -2% | 61% | -5%
COCCN=c1scc(-c2cc(OC)c(OC)c(OC)c2)n1/N=C/c1c(C)[nH]c2ccccc12 | 11µM* | 20µM* | ? | 5% | ? | 28%
Cc1ccc(N2CCN(C(=O)c3ccccc3)CC2)c(C)c1 | -3% | ? | 5%[59 µM] | 10% | 33% | 3%
COc1cc(C(=O)OCc2cc(=O)oc3c(C)c(C)ccc23)ccc1OC(F)F | 5% | ? | 16% | ? | -6% | 24µM*
Cc1cc(OCc2cc(C(=O)NCCN3CCCCC3CO)no2)cc(C)c1Cl (stereo not drawn) | 1% | -25% | 57% | 10% | 10% | 0%
CN(c1ccccc1)S(=O)(=O)c1cccc(C(=O)Nc2ccc(N3CCOCC3)cc2)c1 | ? | ? | 56µM* | 19% | -29% | -4%
CN(Cc1ccc(C(F)(F)F)cc1)C(=O)C1CC(=O)N(Cc2ccco2)C1 (stereo not drawn) | . | -11% | . | 0% | 31% | -19%
CCC(=O)N1N=C(c2cccs2)CC1c1ccc(C)cc1 (stereo not drawn) | 14% | -34% | 13% | -4% | 29% | 27µM*
Cc1nnc(SCC(=O)N/N=C/c2ccc(-c3ccc(C)c(Cl)c3)o2)s1 | -35% | -10% | 11µM* | -17% | ? | -8%
C=CCn1c(Cc2cccs2)nnc1SCC(=O)c1ccc2ccccc2c1 | -9% | -24% | 28µM* | 24% | 14% | -2%
O=C(NCCc1ccccc1)c1ccccc1C(=O)NCCc1ccccc1 | . | -10% | . | 7% | 44% | -2%
O=[N+]([O-])c1cc(C(F)(F)F)cc([N+](=O)[O-])c1NN=C1CCCCC1 | 11µM* | 22µM* | 10µM* | 50µM* | 20µM* | ?
COc1cccc(NC(=S)NNC(=O)Cn2nc(C(F)(F)F)cc2C)c1 | -6% | 1% | 11µM* | -24% | 24% | -6%
COc1ccccc1C(=O)Nc1ccnn1C1CCN(Cc2ncc[nH]2)CC1 | -27% | 1% | 36%[59 µM] | -4% | 32% | -9%
SMILES | BAZ2B block | JMJD2A Tudor inh | G9a inh | VDR inh | HP1b binding inh | PLK1 PBD inh
O=C(NCc1ccco1)/C(=C/c1ccccc1F)NC(=O)c1ccccc1 | -9% | -7% | 25% | 22% | 19% | -20%
CCC(=O)N1CCc2cc(Br)cc(S(=O)(=O)N3CCN(c4ccc(C(C)=O)cc4)CC3)c21 | 3% | -7% | 12%[59 µM] | -4% | 16% | .
CCOc1ccc(N=C(C)c2ccccc2O)cc1 | -35% | -16% | ? | 8% | 24% | -1%
Cc1cc(C)n2nc(-c3ccsc3-n3c(C)ccc3C)cc2n1 | -36% | ? | 50µM* | 42% | -7% | -23%
CCCCOC(=O)/C=C\C(=O)NC(N)=O | -4% | 1% | 45µM* | -10% | 11% | -9%
Cc1ccc(CCN2C(=O)c3ccc(C(=O)O)cc3C2=O)cc1 | 2% | -11% | 5%[12.7 µM] | . | . | .
COc1ccccc1NC(=O)NNC(=O)CCN1CCOCC1 | 18% | -7% | ? | 21% | 48% | -6%
COc1ccc(C2=CC(=O)C=CC2=O)cc1 | 10µM* | . | 1.3µM* | . | . | .
O=C(/C=C/c1ccco1)Nc1sc2c(c1C(=O)O)CCC2 | ? | ? | ? | -12% | -26% | -18%
CCOc1ccc(N2CC(C(=O)Nc3nnc(Cc4ccc(OC)cc4)s3)CC2=O)cc1 (stereo not drawn) | 3% | -13% | 10µM* | -17% | 8% | -14%
C=CCn1c(SCC(=O)NCCCC)nc2scc(-c3ccco3)c2c1=O | ? | 56µM* | -22%[59 µM] | ? | ? | ?
Cc1cc([N+](=O)[O-])c2c(c1C)C1C=CCC1C(c1ccccn1)N2 (stereo not drawn) | . | . | 28µM* | . | . | .
COC(=O)CCc1c(C)[nH]c(=S)[nH]c1=O | 0% | -14% | ? | -2% | 16% | -1%
Cc1cccc(NNC(=S)Nc2c(C)cccc2C)c1 | 14µM* | 14µM* | 45µM* | ? | -6%[57 µM] | -26%
CCCN1CCC(N2CCN(c3ccc([N+](=O)[O-])cc3)CC2)CC1 | 45µM* | 20µM* | . | -6% | ? | -7%
